From PMC7862700, “An all-to-all approach to the identification of sequence-specific readers for epigenetic DNA modifications on cytosine”

Assays:
Experiment in all cases: DAPPL (digital affinity profiling via proximity ligation, sequencing); 10 mM Tris-HCl pH 7.5, 50 mM NaCl, 1 mM DTT, 4% glycerol, room temperature, 30 min; GST-TFs on glutathione beads, 16-mer random dsDNA library, 0.1% formaldehyde crosslink after washing; high values mean tight binding
Conditions in all cases: protein: recombinant; tags: N-terminal GST; dsDNA, one strand shown
FLI1 = target: T1, FLI1 (Homo sapiens, UniProt Q01543 1-452)
T1 sequence: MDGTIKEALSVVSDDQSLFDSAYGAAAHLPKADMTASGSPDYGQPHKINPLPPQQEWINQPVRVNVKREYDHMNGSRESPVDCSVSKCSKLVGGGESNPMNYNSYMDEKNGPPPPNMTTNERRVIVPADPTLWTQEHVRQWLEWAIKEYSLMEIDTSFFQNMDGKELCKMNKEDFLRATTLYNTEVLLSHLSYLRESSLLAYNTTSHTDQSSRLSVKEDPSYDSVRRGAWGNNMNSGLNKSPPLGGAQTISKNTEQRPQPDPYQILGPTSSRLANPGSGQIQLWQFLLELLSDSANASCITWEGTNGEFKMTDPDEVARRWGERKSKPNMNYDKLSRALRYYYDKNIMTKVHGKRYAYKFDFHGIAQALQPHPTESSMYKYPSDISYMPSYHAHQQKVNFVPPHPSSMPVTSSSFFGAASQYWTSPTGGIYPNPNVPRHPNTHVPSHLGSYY
How it was run: (§1)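 Pools were built from human transcription factors expressed in yeast as GST fusions, captured on glutathione beads and DNA-barcoded, along with a tag-only sample. Incubation with 200 nmole of a 16-mer random double-stranded DNA library lasted 30 min at room temperature in Tris/NaCl/DTT/glycerol buffer, and was followed by washing, 0.1% formaldehyde crosslinking, proximity ligation, PCR amplification and Illumina NextSeq500 sequencing. Binding signal is the quotient of each hexamer's read frequency for a factor and its frequency for the tag-only sample.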

ERG = target: T2, ERG (Homo sapiens, UniProt P11308 1-479)
T2 sequence: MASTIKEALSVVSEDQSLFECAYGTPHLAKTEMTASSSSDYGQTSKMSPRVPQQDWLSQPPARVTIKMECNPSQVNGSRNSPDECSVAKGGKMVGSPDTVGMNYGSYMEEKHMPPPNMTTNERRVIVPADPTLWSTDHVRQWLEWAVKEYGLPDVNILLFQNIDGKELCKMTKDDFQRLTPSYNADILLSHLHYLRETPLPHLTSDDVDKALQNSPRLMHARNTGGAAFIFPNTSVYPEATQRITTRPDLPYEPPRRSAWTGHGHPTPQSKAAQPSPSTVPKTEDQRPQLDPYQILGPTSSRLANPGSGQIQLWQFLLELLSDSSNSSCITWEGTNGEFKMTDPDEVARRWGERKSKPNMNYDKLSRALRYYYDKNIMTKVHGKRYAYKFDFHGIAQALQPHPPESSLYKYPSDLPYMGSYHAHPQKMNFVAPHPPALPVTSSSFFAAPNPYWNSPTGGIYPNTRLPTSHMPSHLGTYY
How it was run: as §1

ELF1 = ELF1 (Homo sapiens, UniProt P32519 1-619)
How it was run: as §1

EHF = target: T3, EHF (Homo sapiens, UniProt Q9NZC4 1-300)
T3 sequence: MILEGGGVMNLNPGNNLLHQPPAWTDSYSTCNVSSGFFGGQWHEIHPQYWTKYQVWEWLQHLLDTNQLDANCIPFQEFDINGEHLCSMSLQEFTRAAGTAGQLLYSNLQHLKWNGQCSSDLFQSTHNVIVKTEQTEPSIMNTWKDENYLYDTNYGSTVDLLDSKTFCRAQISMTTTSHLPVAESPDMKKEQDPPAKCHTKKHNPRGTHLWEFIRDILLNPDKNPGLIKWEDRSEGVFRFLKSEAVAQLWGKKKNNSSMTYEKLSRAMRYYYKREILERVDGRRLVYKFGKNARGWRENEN
How it was run: as §1

SPIB = SPIB (Homo sapiens, UniProt Q01892 1-262)
How it was run: as §1

ETV5 = ETV5 (Homo sapiens, UniProt P41161 1-510)
How it was run: as §1

ELF4 = ELF4 (Homo sapiens, UniProt Q99607 1-663)
How it was run: as §1

ELF3 = target: T4, ELF3 (Homo sapiens, UniProt P78545 1-371)
T4 sequence: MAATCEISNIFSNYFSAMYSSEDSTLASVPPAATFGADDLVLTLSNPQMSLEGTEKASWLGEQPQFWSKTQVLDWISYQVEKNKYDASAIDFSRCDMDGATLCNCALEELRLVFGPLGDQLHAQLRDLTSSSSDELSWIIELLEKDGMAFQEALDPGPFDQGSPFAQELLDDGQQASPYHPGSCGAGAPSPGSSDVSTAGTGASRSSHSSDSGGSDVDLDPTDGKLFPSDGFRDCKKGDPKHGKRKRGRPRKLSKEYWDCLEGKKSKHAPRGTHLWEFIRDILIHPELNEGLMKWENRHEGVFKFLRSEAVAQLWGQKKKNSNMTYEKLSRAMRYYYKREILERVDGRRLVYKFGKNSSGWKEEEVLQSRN
How it was run: as §1

ETV1 = ETV1 (Homo sapiens, UniProt P50549 1-477)
How it was run: as §1

ERF = target: T5, ERF (Homo sapiens, UniProt P50548 1-548)
T5 sequence: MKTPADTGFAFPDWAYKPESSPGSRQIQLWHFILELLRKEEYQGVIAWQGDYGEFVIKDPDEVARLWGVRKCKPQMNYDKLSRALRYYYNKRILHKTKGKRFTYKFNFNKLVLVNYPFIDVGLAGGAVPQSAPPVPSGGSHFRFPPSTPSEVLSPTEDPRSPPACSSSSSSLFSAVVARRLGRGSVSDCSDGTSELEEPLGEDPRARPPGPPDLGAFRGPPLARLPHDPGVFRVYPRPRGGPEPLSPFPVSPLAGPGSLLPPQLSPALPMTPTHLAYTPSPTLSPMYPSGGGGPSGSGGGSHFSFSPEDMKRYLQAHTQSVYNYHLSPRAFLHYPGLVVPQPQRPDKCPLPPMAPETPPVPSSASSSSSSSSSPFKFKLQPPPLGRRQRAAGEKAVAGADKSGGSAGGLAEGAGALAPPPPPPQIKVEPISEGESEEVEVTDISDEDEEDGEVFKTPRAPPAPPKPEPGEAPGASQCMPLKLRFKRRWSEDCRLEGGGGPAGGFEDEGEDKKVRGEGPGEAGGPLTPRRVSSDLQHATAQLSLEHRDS
How it was run: as §1

ETV3L = target: T6, ETV3L (Homo sapiens, UniProt Q6ZN32 1-361)
T6 sequence: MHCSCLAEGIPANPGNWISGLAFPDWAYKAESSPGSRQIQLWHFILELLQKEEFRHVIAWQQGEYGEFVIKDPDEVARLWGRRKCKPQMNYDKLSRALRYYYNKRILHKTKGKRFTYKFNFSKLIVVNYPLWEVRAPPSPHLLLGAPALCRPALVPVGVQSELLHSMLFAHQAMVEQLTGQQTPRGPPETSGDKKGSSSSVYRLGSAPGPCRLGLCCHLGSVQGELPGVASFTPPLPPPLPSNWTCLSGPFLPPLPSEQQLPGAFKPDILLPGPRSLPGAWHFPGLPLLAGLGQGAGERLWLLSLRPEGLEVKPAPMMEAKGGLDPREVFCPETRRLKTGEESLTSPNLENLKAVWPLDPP
How it was run: as §1

ETV3 = target: T7, ETV3 (Homo sapiens, UniProt P41162-2 1-143)
T7 sequence: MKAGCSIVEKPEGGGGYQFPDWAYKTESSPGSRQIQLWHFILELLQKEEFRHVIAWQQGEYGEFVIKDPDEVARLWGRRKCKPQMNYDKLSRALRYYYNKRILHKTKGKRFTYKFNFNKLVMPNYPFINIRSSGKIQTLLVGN
How it was run: as §1

ETV6 = ETV6 (Homo sapiens, UniProt P41212 1-452)
How it was run: as §1

Chain of SPIB (Q01892 whole entry): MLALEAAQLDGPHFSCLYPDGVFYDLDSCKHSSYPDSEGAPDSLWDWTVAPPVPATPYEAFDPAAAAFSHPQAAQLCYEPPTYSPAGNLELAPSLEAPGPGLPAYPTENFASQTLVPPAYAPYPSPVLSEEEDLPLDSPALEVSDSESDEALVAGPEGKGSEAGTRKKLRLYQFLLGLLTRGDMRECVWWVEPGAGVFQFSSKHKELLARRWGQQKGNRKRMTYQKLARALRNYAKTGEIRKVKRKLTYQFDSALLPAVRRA
Chain of ETV5 (P41161 whole entry): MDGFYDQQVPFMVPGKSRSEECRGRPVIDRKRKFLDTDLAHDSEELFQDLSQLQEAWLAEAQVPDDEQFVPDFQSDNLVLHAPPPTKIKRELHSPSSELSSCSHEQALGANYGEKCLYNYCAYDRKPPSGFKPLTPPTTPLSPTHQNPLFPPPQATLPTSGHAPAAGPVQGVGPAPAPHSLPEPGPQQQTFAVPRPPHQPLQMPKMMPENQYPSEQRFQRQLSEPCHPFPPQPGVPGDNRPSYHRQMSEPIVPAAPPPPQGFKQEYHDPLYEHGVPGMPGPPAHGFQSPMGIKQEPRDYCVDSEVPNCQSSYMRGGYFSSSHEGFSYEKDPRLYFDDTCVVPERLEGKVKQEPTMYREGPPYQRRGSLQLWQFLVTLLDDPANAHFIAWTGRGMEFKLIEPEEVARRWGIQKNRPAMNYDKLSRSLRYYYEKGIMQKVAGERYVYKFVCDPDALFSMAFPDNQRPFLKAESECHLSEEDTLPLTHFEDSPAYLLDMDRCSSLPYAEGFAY
Chain of ELF1 (P32519 whole entry): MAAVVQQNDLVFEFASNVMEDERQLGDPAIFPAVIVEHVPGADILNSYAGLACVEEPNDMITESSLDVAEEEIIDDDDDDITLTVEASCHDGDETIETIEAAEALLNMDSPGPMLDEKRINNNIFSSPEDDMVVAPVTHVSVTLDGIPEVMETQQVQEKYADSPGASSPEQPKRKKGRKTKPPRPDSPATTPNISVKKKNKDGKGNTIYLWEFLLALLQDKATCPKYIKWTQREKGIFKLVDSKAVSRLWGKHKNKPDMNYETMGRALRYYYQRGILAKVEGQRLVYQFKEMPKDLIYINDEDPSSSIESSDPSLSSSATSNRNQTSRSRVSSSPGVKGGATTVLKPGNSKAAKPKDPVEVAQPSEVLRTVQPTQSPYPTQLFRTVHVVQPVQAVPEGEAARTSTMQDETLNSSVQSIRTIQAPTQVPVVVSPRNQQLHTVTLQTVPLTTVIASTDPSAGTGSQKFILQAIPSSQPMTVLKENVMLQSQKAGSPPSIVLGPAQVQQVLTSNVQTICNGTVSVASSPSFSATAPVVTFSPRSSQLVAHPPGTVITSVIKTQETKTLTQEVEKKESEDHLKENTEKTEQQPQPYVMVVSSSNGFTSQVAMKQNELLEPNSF
Chain of ETV6 (P41212 whole entry): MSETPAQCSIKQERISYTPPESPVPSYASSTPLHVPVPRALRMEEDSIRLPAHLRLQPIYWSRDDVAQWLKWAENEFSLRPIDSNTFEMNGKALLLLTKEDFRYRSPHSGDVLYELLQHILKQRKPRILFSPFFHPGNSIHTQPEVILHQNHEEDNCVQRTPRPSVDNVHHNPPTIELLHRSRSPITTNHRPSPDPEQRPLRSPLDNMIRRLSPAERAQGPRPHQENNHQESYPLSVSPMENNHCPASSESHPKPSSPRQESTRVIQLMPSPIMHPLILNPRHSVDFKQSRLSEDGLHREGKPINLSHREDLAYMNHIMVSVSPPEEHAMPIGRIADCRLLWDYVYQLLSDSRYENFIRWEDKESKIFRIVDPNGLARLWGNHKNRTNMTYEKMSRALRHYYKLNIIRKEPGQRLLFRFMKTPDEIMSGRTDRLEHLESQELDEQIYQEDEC
Chain of ETV1 (P50549 whole entry): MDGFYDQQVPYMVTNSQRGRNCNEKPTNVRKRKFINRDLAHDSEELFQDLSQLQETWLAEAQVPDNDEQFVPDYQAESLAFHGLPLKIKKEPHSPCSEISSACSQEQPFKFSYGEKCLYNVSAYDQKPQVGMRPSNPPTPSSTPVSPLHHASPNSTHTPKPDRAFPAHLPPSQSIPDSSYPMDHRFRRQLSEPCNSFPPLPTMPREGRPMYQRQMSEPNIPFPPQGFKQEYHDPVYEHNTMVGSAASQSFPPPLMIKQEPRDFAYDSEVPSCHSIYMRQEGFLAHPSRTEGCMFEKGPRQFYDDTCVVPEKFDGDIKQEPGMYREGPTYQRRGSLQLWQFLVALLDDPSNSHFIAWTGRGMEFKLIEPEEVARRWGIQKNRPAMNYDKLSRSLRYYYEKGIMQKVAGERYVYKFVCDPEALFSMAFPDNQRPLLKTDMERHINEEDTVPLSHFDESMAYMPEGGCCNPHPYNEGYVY
Chain of ELF4 (Q99607 whole entry): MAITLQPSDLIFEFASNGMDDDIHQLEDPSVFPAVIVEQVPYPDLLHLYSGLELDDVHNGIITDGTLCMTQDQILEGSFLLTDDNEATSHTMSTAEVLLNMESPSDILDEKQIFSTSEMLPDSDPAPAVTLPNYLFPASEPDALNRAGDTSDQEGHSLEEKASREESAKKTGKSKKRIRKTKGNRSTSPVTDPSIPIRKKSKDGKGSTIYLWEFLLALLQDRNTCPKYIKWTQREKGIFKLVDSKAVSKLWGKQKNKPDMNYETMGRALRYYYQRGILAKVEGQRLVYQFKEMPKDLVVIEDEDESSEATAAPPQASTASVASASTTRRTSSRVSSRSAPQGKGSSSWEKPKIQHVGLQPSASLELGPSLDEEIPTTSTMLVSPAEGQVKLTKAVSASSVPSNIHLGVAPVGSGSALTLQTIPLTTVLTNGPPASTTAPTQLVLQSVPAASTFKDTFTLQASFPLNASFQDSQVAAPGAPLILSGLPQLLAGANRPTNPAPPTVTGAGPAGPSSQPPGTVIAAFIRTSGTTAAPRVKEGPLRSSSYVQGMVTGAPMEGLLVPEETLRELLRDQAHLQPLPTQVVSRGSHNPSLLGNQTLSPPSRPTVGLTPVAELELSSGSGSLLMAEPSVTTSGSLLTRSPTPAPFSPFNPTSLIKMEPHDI

CACGGA
binding signal (FLI1): 1.03 fold enrichment (6-mer frequency, TF over GST control)
binding signal (ERG): 1.04 fold enrichment (6-mer frequency, TF over GST control)
binding signal (ELF1): 1.04 fold enrichment (6-mer frequency, TF over GST control)
binding signal (EHF): 1.1 fold enrichment (6-mer frequency, TF over GST control)
binding signal (SPIB): 1.05 fold enrichment (6-mer frequency, TF over GST control)
binding signal (ETV5): 1.05 fold enrichment (6-mer frequency, TF over GST control)
binding signal (ELF4): 1.03 fold enrichment (6-mer frequency, TF over GST control)
binding signal (ELF3): 1.09 fold enrichment (6-mer frequency, TF over GST control)
binding signal (ETV1): 1.06 fold enrichment (6-mer frequency, TF over GST control)
binding signal (ERF): 1.01 fold enrichment (6-mer frequency, TF over GST control)
binding signal (ETV3L): 1.04 fold enrichment (6-mer frequency, TF over GST control)
binding signal (ETV3): 1.22 fold enrichment (6-mer frequency, TF over GST control)
binding signal (ETV6): 1.09 fold enrichment (6-mer frequency, TF over GST control)
